Test results: the supplement of paper PMC10849652
About 8,800 targets were measured; listed, in parts, are those with a hit and a random draw of the rest. About 0.5% of all pairs of compound and target were hits. A number with no mark means an inactive call.

Columns and labels:
Experiment in all cases: log2 fold change, soluble protein after heating vs DMSO (PISA); higher = thermal stabilisation; K562 lysate, 10 uM; active = over 0.2 and 3.5 SD of the protein, either way, in both replicates (recomputed)
[1] = compound: CN1CC[C@H](c2c(O)cc(O)c3c(=O)cc(-c4ccccc4Cl)oc23)[C@H](O)C1 [alvocidib]
How it was run: (§1)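 Thermal stability, expressed as log-two fold change relative to solvent controls, is given from duplicates. Crude K562 extract in PBS pH 7.4 with 1 mM MgCl2, at 1 mg/mL protein, was treated with 10 μM compound for 30 min and heated in aliquots for 3 min across 48°C-58°C. After pooling, adjustment to 0.5% NP-40 at 4°C and centrifugation at 21,000xg for 90 min, supernatant protein was measured by TMTpro 16plex LC-MS/MS with channel sums equalised.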

[2] = compound: CN1CCc2c(c3ccccc3n2Cc2ccc(C(=O)NO)cc2)C1 [Tubastatin A]
How it was run: as §1

[3] = compound: CNC(=O)C1=CC=CC=C1NC2=NC(=NC=C2Cl)NC3=C(C=C(C=C3)N4CCOCC4)OC
How it was run: as §1

[4] = compound: CNC(=O)c1ccc(Nc2ncc(C(F)(F)F)c(NCc3nccnc3N(C)S(C)(=O)=O)n2)cc1 [defactinib]
How it was run: as §1

[5] = compound: CNc1nc(-c2ccc3c(N)n[nH]c3c2)cc(N2C[C@@H](C(=O)NC3CCCCC3)CC[C@H]2C)n1
How it was run: as §1

[6] = compound: COC(=O)N[C@@H](C)CNc1nccc(-c2cn(C(C)C)nc2-c2cc(Cl)cc(NS(C)(=O)=O)c2F)n1 [encorafenib]
How it was run: as §1

[7] = compound: COC(=O)[C@H](CCSC)NC(=O)C1=C(C=C(C=C1)NC[C@H](CS)N)C2=CC=CC=C2
How it was run: as §1

[8] = compound: COc1cc(Nc2ncc3c(n2)-c2ccc(Cl)cc2C(c2c(F)cccc2OC)=NC3)ccc1C(=O)O [alisertib]
How it was run: as §1

[9] = compound: COc1cc2nc(-c3cc(F)ccc3O)nc(N[C@@H]3CNC[C@H]3C(C)(C)O)c2cc1OC
How it was run: as §1

[10] = compound: COc1cc2ncnc(Nc3ccc(F)c(Cl)c3)c2cc1OCCCN1CCOCC1 [gefitinib]
How it was run: as §1

[11] = compound: CS(=O)(=O)CCNCc1ccc(-c2ccc3ncnc(Nc4ccc(OCc5cccc(F)c5)c(Cl)c4)c3c2)o1 [lapatinib]
How it was run: as §1

[12] = compound: CS(=O)(=O)N1CCN(Cc2cc3nc(-c4cccc5[nH]ncc45)nc(N4CCOCC4)c3s2)CC1 [pictilisib]
How it was run: as §1

[13] = compound: C[C@@H](Oc1cc(-c2cnn(C3CCNCC3)c2)cnc1N)c1c(Cl)ccc(F)c1Cl [crizotinib]
How it was run: as §1

[14] = compound: C[C@H](C1=CC=C(C=C1)C(=O)NC2=C3C=CNC3=NC=C2)N
How it was run: as §1

[15] = compound: C[C@H](Nc1ncnc2nc[nH]c12)c1cc2cccc(Cl)c2c(=O)n1-c1ccccc1 [duvelisib]
How it was run: as §1

[16] = compound: Cc1cc(Nc2cc(CN3CCOCC3)c3nc(C)c(Cc4ccc(Cl)cc4F)n3n2)n[nH]1 [gandotinib]
How it was run: as §1

[17] = compound: Cc1cc(Nc2cc(N3CCN(C)CC3)nc(Sc3ccc(NC(=O)C4CC4)cc3)n2)n[nH]1 [tozasertib]
How it was run: as §1

[18] = compound: Cc1ccc(-n2nc(C(C)(C)C)cc2NC(=O)Nc2ccc(OCCN3CCOCC3)c3ccccc23)cc1 [doramapimod]
How it was run: as §1

[19] = compound: Cc1ccc(NC(=O)c2ccc(CN3CC[C@H](N(C)C)C3)c(C(F)(F)F)c2)cc1Nc1nccc(-c2cncnc2)n1 [bafetinib]
How it was run: as §1

[20] = compound: Cc1cccc(CC(=O)N2CCc3c2ccc(-c2cn(C)c4ncnc(N)c24)c3F)n1
How it was run: as §1

Sequence of UniProt Q6P3W2 (Q6P3W2 whole entry, looked up): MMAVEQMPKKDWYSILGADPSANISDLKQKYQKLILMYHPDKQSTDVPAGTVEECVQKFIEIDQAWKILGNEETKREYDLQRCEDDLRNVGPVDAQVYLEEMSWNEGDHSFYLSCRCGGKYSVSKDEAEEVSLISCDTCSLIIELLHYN
Sequence of UniProt Q9H8M5 (Q9H8M5 whole entry, looked up): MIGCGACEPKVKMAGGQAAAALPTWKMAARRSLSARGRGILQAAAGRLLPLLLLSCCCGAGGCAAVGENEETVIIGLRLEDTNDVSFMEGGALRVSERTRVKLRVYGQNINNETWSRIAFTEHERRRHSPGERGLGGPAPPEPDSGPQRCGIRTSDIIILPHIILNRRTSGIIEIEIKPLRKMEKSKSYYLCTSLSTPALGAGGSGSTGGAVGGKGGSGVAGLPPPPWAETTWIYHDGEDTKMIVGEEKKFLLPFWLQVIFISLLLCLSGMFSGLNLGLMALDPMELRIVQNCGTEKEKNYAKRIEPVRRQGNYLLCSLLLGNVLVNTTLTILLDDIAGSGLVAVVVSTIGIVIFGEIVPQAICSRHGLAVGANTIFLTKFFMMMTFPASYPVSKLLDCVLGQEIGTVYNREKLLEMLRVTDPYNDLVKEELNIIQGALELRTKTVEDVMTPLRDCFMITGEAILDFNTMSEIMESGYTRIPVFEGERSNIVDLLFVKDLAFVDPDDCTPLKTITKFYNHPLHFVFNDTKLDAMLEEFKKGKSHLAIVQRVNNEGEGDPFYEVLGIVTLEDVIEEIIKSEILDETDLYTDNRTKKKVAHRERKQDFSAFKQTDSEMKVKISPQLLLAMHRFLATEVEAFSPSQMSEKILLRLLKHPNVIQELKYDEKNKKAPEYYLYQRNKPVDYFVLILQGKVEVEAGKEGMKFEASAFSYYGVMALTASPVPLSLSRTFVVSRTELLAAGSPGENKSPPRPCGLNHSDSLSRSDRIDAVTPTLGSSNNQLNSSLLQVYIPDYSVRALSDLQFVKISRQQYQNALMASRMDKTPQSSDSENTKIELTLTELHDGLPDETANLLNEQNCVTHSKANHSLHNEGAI
Sequence of UniProt O75153 (O75153 whole entry, looked up): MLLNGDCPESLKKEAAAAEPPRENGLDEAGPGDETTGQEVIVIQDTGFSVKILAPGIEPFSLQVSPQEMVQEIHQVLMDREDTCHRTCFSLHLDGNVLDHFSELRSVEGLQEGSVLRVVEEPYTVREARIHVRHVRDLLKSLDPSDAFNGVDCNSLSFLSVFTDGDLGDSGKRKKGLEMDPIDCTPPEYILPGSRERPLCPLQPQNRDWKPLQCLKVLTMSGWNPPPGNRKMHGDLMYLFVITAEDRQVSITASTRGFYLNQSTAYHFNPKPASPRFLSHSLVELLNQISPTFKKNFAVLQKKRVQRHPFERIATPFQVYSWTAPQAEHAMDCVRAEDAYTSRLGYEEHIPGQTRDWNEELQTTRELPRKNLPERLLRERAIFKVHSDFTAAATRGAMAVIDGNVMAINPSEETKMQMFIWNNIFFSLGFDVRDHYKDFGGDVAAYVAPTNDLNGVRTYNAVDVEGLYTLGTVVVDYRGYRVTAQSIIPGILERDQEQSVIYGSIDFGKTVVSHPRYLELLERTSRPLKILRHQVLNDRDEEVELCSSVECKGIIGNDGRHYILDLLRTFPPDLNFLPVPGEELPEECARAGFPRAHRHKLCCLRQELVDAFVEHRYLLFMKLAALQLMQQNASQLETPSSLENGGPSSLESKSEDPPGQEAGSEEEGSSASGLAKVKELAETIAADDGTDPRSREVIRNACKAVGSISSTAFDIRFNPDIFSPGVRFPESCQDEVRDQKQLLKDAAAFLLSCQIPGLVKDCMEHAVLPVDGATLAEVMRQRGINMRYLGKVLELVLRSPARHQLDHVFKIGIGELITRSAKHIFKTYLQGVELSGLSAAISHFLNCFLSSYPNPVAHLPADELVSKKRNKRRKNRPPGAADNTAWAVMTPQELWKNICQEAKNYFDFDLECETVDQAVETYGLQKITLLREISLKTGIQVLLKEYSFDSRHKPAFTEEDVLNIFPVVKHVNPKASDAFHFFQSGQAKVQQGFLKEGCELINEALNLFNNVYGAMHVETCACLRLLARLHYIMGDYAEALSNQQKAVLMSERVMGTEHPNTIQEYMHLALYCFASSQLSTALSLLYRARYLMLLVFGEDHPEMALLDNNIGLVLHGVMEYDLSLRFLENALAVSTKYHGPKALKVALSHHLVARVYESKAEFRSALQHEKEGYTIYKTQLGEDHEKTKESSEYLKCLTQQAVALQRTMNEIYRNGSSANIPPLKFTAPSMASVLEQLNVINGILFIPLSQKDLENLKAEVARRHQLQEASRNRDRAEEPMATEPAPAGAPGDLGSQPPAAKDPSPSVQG
Sequence of UniProt Q8IWV2 (Q8IWV2 whole entry, looked up): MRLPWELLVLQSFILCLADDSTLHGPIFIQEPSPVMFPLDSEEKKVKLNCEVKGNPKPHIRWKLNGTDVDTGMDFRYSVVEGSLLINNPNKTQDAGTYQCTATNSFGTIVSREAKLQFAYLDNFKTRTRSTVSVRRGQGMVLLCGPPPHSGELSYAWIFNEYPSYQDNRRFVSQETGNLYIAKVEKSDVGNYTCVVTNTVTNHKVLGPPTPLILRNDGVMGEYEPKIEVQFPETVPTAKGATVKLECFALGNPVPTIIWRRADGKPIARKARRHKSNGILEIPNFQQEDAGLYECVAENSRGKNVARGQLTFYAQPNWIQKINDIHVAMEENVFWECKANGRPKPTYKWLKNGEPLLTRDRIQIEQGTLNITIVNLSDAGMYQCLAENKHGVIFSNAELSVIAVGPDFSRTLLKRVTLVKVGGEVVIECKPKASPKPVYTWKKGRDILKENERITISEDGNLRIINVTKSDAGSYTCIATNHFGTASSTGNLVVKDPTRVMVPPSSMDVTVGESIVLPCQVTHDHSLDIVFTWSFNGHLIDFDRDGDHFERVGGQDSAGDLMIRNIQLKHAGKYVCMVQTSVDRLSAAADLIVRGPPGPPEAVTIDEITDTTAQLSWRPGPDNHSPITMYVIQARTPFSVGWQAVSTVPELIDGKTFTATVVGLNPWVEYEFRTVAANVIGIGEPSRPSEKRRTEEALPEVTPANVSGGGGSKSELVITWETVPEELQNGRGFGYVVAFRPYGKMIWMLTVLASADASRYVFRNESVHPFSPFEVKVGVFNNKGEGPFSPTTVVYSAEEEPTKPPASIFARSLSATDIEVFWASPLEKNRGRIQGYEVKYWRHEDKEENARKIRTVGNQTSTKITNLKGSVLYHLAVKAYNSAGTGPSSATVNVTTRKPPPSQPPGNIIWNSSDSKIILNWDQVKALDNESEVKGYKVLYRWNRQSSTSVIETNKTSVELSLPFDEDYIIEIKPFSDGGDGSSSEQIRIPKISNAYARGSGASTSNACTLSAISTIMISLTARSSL
Sequence of UniProt G9CGD6 (G9CGD6 whole entry, looked up): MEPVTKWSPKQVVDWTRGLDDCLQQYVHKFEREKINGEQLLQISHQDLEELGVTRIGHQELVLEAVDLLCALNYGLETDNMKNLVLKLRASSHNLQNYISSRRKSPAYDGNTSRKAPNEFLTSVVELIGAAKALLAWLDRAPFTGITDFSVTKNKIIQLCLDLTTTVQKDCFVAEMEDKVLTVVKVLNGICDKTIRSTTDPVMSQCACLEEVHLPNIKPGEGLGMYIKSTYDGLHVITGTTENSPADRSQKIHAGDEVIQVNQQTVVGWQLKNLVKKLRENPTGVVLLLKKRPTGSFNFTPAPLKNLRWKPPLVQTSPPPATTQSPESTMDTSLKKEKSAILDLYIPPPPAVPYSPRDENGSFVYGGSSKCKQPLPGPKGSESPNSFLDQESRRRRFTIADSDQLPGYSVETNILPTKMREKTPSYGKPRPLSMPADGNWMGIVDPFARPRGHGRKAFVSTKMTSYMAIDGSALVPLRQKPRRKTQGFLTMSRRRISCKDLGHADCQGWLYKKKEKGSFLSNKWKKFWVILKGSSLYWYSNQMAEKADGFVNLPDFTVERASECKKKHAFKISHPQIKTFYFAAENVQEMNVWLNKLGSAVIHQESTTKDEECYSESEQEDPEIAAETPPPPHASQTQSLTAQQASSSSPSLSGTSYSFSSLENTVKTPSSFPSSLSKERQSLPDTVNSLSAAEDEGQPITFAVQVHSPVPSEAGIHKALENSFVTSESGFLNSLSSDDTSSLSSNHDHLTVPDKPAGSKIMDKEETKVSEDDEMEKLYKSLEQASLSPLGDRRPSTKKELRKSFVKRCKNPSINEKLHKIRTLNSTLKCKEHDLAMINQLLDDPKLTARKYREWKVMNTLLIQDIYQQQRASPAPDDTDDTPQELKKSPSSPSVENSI
Sequence of UniProt Q13948 (Q13948 whole entry, looked up): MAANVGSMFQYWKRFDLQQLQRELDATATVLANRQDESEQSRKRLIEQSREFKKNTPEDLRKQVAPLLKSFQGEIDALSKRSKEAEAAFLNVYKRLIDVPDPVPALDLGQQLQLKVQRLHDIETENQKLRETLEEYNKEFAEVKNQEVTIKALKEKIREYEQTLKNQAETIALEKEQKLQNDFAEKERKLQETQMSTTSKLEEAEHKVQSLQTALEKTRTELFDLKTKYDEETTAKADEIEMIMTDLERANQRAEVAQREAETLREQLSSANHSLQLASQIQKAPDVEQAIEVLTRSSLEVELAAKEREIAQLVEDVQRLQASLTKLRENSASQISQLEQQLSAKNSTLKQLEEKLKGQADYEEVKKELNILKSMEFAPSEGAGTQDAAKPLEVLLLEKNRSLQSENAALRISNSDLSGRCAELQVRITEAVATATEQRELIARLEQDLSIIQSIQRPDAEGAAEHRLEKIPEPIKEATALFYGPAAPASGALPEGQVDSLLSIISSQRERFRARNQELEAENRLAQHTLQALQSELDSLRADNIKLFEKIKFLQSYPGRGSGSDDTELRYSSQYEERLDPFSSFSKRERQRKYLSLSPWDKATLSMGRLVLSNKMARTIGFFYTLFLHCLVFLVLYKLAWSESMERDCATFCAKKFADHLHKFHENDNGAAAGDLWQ

Target | log2 fold change [1] | log2 fold change [2] | log2 fold change [3] | log2 fold change [4] | log2 fold change [5] | log2 fold change [6] | log2 fold change [7] | log2 fold change [8] | log2 fold change [9] | log2 fold change [10] | log2 fold change [11] | log2 fold change [12] | log2 fold change [13] | log2 fold change [14] | log2 fold change [15] | log2 fold change [16] | log2 fold change [17] | log2 fold change [18] | log2 fold change [19] | log2 fold change [20]
COG4 (UniProt Q9H9E3) | 0.028 | -0.131 | 0.025 | 0.029 | -0.003 | 0.079 | 0.011 | 0.016 | 0.022 | 0.009 | -0.02 | -0.164 | -0.088 | -0.014 | 0.022 | -0.207 | 0.018 | 0.026 | 0.025 | 0.036
DBF4 (UniProt Q9UBU7) | -0.118 | -0.072 | -0.025 | -0.023 | -0.058 | 0.04 | -0.072 | -0.028 | – | -0.029 | – | 0 | -0.031 | -0.409 (active) | 0.004 | 0.059 | -0.009 | -0.018 | -0.028 | 0.035
CNK3/IPCEF1 isoform 2 (UniProt G9CGD6) | -0.483 | -0.048 | -0.012 | -0.082 | -0.007 | 0.041 | -0.062 | – | – | – | – | – | – | -1.84 (active) | 0.129 | 0.326 | 0.105 | – | – | 0.4
DAPK1 isoform 3 (UniProt P53355) | 0.085 | 0.001 | 0.322 | -0.109 | 0.058 | – | – | 0.051 | 0.063 | 0.139 | 0.042 | – | 0.022 | 0.188 | 0.042 | 0.058 | – | -0.141 | – | -0.383
CLASP2 isoform 3 (UniProt O75122) | -0.151 | -0.103 | 0.007 | -0.051 | -0.003 | 0.035 | -0.008 | 0.032 | 0 | -0.007 | -0.008 | – | -0.018 | -0.172 | -0.015 | 0.077 | 0.015 | 0.041 | -0.021 | 0.247 (active)
CLCN3 isoform 2 (UniProt P51790) | -0.02 | 0.02 | 0.024 | -0.015 | 0.033 | 0.041 | 0.022 | -0.007 | -0.002 | 0.005 | 0.047 | – | -0.047 | -0.075 | 0.034 | -0.018 | -0.011 | 0.026 | -0.005 | 0.024
CORO7 (UniProt P57737) | 0.001 | 0.011 | -0.092 | 0.191 | -0.05 | -0.081 | 0.061 | 0.259 | – | -0.062 | – | – | -0.004 | -0.139 | -0.084 | 0 | 0.092 | 0.016 | – | -0.335
DHX32 (UniProt Q7L7V1) | 0.019 | 0.027 | 0.044 | -0.043 | – | 0.062 | 0.048 | 0.017 | – | 0.02 | – | – | -0.03 | -0.013 | – | -0.01 | 0.108 | 0.012 | – | -0.077
CNNM2 (UniProt Q9H8M5) | -0.049 | -0.105 | 0.007 | 0.065 | -0.01 | -0.048 | 0.033 | – | -0.003 | – | 0.006 | – | 0.021 | -0.039 | 0.041 | -0.064 | -0.078 | -0.026 | – | 0.036
DNM2 (UniProt P50570) | 0.037 | -0.051 | 0.024 | 0.007 | 0.029 | -0.004 | 0.061 | 0.014 | -0.02 | 0.006 | -0.003 | 0.022 | -0.013 | 0.021 | -0.007 | -0.076 | 0.001 | 0.033 | -0.011 | 0.035
CNTN4 (UniProt Q8IWV2) | -0.148 | 0.185 | 0.021 | -0.104 | – | -0.193 | 0.124 | -0.074 | 0.03 | -0.022 | -0.052 | -0.066 | -0.268 | -0.432 | – | 0.545 | -0.182 | -0.067 | -0.145 | 0.484
DDAH1 (UniProt O94760) | 0.015 | 0.007 | 0.037 | 0.014 | -0.002 | 0 | 0.009 | – | 0.003 | – | 0.011 | – | 0 | 0.059 | 0.186 | -0.039 | -0.044 | -0.058 | – | 0.196
DNAJC24 (UniProt Q6P3W2) | 0.079 | 0.001 | -0.017 | 0.009 | -0.088 | 0.037 | -0.027 | -0.017 | -0.006 | -0.038 | 0.006 | – | 0.074 | 0.152 | -0.025 | -0.162 | 0.073 | 0.042 | – | -0.134
DNA2 (UniProt P51530) | -0.116 | -0.15 | -0.009 | -0.039 | -0.035 | 0.123 | -0.098 | -0.007 | – | 0.036 | – | – | -0.046 | 0.052 | -0.02 | 0.013 | -0.07 | 0.051 | – | -0.017
DAZAP1 (UniProt Q96EP5) | -0.027 | 0.042 | -0.026 | -0.039 | 0.058 | -0.018 | -0.045 | 0.009 | -0.004 | 0.034 | 0.017 | -0.043 | 0.073 | 0.035 | 0.015 | 0 | 0.064 | 0.003 | 0.243 | -0.04
CUX1 isoform 2 (UniProt Q13948) | -0.035 | 0.016 | 0.033 | 0.085 | -0.028 | 0.067 | -0.022 | – | 0.071 | – | -0.168 | – | -0.073 | 0.104 | 0.014 | 0.041 | 0.057 | -0.12 | – | -0.089
DCTN1 isoform 4 (UniProt Q14203) | 0.3 | -0.254 | 0.212 | -0.046 | 0.105 | 0.078 | -0.064 | 0.107 | -0.05 | 0.051 | -0.039 | – | -0.031 | 0.054 | -0.032 | 0.121 | 0.173 | -0.103 | – | -0.239
CLUH (UniProt O75153) | -0.022 | -0.076 | -0.076 | 0.002 | -0.029 | 0.007 | 0.058 | -0.014 | -0.014 | 0.017 | -0.014 | – | -0.057 | -0.012 | 0.147 | 0.004 | -0.005 | -0.007 | -0.044 | 0.032
